Test in all cases: DAPPL (digital affinity profiling via proximity ligation, sequencing); 10 mM Tris-HCl pH 7.5, 50 mM NaCl, 1 mM DTT, 4% glycerol, room temperature, 30 min; GST-TFs on glutathione beads, 16-mer random dsDNA library, 0.1% formaldehyde crosslink after washing; high values mean tight binding
In one assay the target is T1, FEV (Homo sapiens, UniProt Q99581 1-238).
T1 sequence: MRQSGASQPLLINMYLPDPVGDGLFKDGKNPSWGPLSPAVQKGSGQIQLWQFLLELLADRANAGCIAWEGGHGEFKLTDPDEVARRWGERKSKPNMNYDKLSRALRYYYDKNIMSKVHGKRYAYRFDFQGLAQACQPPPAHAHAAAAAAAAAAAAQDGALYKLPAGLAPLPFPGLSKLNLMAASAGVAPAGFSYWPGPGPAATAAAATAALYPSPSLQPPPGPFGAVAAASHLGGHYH
Conditions: protein: recombinant; tags: N-terminal GST; dsDNA, one strand shown. In a few lines: (§1)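 A tag-only sample was pooled with DNA-barcoded human transcription factors that had been expressed in yeast as GST fusions and captured on glutathione beads. The pools were incubated for 30 min at room temperature with 200 nmole of a random double-stranded 16-mer DNA library in Tris/NaCl/DTT/glycerol buffer, then washed, crosslinked with 0.1% formaldehyde, proximity-ligated (BsaI/T4 ligase, 1 h, 37 °C), PCR-amplified and sequenced on an Illumina NextSeq500. Binding signal is each hexamer's read frequency for a factor divided by its frequency for the tag-only sample.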

Another assay has as its target ETV5 (Homo sapiens, UniProt P41161 1-510). Particulars: protein: recombinant; tags: N-terminal GST; dsDNA, one strand shown. The method in brief:
as §1

Another assay addresses HSF1 (Homo sapiens, UniProt Q00613 1-529). Conditions: protein: recombinant; tags: N-terminal GST; chain copies: 3; dsDNA, one strand shown. The method in brief:
as §1

In another assay the target is T2, SPIC (Homo sapiens, UniProt Q8N5J4 1-248).
T2 sequence: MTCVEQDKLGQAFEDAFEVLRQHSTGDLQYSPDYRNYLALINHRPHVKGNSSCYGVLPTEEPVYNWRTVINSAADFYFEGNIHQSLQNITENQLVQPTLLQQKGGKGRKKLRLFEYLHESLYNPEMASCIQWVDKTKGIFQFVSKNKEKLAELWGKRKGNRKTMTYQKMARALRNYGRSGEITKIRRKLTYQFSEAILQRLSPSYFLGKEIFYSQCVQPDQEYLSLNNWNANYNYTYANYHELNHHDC
Particulars: protein: recombinant; tags: N-terminal GST; dsDNA, one strand shown. In a few lines:
as §1

A further assay has as its target ELF4 (Homo sapiens, UniProt Q99607 1-663). Particulars: protein: recombinant; tags: N-terminal GST; dsDNA, one strand shown. The method in brief:
as §1

The next assay deals with T3, ELK4 (Homo sapiens, UniProt P28324-2 1-405).
T3 sequence: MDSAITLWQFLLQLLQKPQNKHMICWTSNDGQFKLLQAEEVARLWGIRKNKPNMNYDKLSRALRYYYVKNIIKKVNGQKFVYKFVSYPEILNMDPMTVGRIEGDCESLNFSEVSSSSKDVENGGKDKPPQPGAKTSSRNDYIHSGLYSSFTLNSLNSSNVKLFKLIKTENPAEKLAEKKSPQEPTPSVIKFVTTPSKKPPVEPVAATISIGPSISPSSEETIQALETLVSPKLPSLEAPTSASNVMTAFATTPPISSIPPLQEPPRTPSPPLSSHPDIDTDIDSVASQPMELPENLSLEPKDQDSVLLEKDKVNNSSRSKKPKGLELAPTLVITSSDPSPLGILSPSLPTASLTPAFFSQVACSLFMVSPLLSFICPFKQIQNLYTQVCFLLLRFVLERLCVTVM
Particulars: protein: recombinant; tags: N-terminal GST; dsDNA, one strand shown. The method in brief: as §1

A further assay addresses T4, ETV2 (Homo sapiens, UniProt O00321 1-342).
T4 sequence: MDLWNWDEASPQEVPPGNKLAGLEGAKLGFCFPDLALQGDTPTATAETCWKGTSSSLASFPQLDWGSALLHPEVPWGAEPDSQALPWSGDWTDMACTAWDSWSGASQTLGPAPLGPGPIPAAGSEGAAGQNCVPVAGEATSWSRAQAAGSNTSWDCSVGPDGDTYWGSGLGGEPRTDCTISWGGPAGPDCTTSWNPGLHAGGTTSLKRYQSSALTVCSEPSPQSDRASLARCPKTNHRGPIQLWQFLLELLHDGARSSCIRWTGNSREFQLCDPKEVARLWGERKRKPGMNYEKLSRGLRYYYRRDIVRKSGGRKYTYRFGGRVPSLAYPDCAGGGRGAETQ
Particulars: protein: recombinant; tags: N-terminal GST; dsDNA, one strand shown. The method in brief:
as §1

The target of another assay is T5, ELF3 (Homo sapiens, UniProt P78545 1-371).
T5 sequence: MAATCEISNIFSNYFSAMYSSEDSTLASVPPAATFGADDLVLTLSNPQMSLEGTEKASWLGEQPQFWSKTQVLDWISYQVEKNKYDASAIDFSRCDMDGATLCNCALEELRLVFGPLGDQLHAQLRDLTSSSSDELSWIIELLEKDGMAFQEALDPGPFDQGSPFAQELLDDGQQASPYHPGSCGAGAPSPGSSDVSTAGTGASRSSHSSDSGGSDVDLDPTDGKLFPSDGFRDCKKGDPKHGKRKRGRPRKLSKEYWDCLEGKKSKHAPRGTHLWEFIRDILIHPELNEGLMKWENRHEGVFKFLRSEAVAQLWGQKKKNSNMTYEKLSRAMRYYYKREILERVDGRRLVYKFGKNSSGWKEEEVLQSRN
Particulars: protein: recombinant; tags: N-terminal GST; dsDNA, one strand shown. The method in brief: as §1

The target in another assay is CRX (Homo sapiens, UniProt O43186 1-299). Particulars: protein: recombinant; tags: N-terminal GST; dsDNA, one strand shown. In a few lines:
as §1

In another assay the target is ETV1 (Homo sapiens, UniProt P50549 1-477). Particulars: protein: recombinant; tags: N-terminal GST; dsDNA, one strand shown. The method in brief: as §1
Chain of ETV1 (P50549 whole entry): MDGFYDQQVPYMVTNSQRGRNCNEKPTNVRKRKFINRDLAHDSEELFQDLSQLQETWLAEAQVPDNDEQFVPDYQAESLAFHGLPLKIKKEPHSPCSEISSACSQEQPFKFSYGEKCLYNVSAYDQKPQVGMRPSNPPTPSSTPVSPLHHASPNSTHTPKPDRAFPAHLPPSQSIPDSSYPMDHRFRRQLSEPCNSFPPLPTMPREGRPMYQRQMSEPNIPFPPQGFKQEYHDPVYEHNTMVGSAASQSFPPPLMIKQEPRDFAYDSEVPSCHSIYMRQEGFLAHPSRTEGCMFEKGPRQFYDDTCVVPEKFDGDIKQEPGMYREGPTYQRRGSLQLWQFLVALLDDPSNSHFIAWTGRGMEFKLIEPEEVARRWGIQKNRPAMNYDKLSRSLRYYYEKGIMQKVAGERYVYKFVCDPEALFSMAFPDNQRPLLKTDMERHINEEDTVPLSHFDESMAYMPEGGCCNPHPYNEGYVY
A further assay addresses T6, ERF (Homo sapiens, UniProt P50548 1-548).
T6 sequence: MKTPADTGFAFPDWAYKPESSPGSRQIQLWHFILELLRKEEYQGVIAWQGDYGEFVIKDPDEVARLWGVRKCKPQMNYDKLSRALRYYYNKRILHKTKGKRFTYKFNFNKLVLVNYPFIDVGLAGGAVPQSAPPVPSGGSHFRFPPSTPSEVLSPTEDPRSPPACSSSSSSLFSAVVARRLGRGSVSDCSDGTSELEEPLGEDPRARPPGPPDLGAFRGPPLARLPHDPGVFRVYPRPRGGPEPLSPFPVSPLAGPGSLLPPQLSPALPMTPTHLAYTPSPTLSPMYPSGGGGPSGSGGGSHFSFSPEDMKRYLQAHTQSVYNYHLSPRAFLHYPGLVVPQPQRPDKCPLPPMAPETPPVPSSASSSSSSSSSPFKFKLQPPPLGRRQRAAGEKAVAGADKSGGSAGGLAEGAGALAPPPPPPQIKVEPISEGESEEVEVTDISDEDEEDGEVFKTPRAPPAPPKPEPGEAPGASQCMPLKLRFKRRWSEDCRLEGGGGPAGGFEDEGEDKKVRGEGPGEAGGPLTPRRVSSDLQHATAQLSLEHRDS
Conditions: protein: recombinant; tags: N-terminal GST; dsDNA, one strand shown. In a few lines:
as §1

Another assay concerns the target T7, ETV3L (Homo sapiens, UniProt Q6ZN32 1-361).
T7 sequence: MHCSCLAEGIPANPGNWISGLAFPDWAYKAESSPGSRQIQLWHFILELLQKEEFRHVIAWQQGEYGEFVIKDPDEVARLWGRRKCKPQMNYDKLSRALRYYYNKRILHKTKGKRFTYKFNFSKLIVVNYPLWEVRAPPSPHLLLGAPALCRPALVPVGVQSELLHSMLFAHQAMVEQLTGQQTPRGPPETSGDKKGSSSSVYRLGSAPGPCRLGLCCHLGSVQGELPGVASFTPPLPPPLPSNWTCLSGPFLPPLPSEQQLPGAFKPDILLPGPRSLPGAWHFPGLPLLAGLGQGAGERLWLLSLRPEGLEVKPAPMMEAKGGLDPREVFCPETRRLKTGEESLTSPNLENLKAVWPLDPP
Particulars: protein: recombinant; tags: N-terminal GST; dsDNA, one strand shown. The method in brief:
as §1

The target of another assay is T8, ETS2 (Homo sapiens, UniProt P15036 1-469).
T8 sequence: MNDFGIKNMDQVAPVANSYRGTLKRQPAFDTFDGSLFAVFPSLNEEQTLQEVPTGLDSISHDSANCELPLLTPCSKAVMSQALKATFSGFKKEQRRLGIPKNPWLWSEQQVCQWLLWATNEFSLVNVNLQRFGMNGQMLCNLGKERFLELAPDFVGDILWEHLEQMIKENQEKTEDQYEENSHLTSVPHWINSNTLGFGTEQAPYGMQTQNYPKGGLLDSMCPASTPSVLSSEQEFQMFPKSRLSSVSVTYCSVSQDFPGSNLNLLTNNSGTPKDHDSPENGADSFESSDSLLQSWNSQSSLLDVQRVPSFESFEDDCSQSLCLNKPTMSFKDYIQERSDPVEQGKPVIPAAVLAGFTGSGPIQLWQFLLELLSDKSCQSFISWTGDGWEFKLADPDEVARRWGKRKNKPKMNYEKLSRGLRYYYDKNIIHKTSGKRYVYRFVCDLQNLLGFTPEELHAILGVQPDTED
Conditions: protein: recombinant; tags: N-terminal GST; dsDNA, one strand shown. The method in brief: as §1

In the next assay the target is T9, SPDEF (Homo sapiens, UniProt O95238 1-335).
T9 sequence: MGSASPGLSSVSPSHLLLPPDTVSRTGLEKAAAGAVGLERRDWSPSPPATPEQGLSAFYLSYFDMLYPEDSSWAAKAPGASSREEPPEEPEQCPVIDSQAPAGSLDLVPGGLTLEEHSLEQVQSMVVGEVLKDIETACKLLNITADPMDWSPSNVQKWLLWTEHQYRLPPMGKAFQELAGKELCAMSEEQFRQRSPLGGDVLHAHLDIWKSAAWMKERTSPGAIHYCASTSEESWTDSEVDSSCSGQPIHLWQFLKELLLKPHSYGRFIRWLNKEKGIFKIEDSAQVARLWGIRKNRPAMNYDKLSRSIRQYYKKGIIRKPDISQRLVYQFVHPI
Conditions: protein: recombinant; tags: N-terminal GST; dsDNA, one strand shown. The method in brief: as §1

A further assay addresses T10, ETV7 (Homo sapiens, UniProt Q9Y603 1-341).
T10 sequence: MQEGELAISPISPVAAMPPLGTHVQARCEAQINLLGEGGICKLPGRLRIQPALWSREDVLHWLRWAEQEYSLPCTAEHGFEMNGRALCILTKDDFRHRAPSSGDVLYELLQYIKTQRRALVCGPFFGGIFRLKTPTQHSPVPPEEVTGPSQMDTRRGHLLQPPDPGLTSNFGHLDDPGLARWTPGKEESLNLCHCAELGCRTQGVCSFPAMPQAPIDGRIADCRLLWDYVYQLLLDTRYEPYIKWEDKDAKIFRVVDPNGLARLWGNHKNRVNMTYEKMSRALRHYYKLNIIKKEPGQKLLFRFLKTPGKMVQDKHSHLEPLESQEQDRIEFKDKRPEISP
Particulars: protein: recombinant; tags: N-terminal GST; dsDNA, one strand shown. The method in brief:
as §1

The target of the next assay is T11, ELF5 (Homo sapiens, UniProt Q9UKW6-2 1-255).
T11 sequence: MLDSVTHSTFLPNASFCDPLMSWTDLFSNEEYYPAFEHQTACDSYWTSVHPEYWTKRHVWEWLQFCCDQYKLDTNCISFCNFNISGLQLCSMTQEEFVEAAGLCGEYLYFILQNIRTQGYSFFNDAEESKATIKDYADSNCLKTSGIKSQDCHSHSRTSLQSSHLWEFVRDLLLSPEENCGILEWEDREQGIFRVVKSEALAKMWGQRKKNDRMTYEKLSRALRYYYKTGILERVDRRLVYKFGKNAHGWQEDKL
Conditions: protein: recombinant; tags: N-terminal GST; dsDNA, one strand shown. In a few lines:
as §1

A further assay deals with T12, ETV3 (Homo sapiens, UniProt P41162-2 1-143).
T12 sequence: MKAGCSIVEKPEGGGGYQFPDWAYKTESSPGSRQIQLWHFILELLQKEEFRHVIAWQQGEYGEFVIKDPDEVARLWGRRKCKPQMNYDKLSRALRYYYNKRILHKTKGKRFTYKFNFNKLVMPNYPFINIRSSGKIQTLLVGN
Particulars: protein: recombinant; tags: N-terminal GST; dsDNA, one strand shown. The method in brief:
as §1

The next assay deals with ETV6 (Homo sapiens, UniProt P41212 1-452). Conditions: protein: recombinant; tags: N-terminal GST; dsDNA, one strand shown. The method in brief:
as §1

Chain of CRX (O43186 whole entry): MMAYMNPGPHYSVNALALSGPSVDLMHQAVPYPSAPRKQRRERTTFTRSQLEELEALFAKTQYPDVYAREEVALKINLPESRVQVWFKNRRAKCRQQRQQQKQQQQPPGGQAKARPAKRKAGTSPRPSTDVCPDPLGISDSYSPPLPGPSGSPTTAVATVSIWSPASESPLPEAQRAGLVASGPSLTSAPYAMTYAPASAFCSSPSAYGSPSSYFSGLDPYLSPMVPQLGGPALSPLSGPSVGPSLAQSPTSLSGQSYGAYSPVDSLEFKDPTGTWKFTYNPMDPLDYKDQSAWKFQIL
Chain of ETV5 (P41161 whole entry): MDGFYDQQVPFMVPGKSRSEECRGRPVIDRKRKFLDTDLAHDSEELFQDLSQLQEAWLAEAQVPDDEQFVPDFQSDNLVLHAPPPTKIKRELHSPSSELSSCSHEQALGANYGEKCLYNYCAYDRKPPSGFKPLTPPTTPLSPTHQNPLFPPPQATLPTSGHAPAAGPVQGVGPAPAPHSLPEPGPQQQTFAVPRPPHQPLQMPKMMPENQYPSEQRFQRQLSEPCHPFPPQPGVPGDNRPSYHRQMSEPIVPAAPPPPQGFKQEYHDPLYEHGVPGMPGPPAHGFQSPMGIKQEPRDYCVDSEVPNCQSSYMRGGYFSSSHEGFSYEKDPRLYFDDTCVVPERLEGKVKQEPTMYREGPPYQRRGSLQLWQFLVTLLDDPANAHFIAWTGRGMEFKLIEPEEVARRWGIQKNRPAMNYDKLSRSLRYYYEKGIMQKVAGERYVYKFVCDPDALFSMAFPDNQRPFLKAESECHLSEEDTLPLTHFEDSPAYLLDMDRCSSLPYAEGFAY
Chain of HSF1 (Q00613 whole entry): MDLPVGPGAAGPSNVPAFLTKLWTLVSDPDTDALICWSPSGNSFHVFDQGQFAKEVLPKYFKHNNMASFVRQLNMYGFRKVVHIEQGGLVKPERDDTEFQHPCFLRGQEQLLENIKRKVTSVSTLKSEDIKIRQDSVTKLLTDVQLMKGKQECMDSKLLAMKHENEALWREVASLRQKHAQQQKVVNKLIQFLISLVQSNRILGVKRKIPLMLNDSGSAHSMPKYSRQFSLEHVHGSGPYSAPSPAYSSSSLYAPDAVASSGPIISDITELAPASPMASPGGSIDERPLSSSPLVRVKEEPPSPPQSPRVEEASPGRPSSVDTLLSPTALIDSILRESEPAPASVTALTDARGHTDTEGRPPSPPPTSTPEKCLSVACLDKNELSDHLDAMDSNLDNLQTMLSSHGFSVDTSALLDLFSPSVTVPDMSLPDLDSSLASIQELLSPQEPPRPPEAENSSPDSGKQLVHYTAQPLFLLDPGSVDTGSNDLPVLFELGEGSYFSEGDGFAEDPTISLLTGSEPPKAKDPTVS
Chain of ETV6 (P41212 whole entry): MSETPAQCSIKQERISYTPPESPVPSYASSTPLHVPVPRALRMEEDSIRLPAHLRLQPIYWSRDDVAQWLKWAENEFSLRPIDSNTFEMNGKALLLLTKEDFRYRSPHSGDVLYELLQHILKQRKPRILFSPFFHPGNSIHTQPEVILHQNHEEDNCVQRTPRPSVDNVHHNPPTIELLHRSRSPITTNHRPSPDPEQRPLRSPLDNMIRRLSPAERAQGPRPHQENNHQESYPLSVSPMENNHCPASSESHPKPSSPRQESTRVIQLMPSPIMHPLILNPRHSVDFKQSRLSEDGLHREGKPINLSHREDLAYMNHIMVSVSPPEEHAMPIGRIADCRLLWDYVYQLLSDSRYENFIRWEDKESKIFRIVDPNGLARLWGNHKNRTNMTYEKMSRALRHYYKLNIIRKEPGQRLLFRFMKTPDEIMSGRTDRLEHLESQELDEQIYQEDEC
Chain of ELF4 (Q99607 whole entry): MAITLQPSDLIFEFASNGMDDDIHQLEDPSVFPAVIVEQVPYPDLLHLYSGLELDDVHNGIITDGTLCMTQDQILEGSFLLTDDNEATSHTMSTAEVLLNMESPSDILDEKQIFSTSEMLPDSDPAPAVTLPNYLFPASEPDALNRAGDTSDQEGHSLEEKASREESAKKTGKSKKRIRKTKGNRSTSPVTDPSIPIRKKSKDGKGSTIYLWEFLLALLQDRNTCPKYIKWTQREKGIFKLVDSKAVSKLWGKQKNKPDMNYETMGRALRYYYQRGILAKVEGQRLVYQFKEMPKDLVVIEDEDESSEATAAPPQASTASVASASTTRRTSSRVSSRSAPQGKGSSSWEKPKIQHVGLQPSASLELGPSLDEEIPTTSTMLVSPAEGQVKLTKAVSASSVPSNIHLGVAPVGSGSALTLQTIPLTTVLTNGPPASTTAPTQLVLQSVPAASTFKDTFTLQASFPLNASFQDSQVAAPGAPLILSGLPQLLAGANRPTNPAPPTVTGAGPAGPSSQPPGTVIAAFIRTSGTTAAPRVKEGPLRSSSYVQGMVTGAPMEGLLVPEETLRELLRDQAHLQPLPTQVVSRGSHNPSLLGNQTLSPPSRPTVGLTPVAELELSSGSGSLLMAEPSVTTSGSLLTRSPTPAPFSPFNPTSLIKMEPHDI

In the case of ATGCAA, the binding signal is 1.23 fold enrichment (6-mer frequency, TF over GST control) with FEV; 1.25 fold enrichment (6-mer frequency, TF over GST control) with ETV5; 1.08 fold enrichment (6-mer frequency, TF over GST control) with HSF1; 1.11 fold enrichment (6-mer frequency, TF over GST control) with SPIC; 1.25 fold enrichment (6-mer frequency, TF over GST control) with ELF4; 1.32 fold enrichment (6-mer frequency, TF over GST control) in the assay with ELK4. Moreover, the binding signal in the assay with ETV2 is 1.26 fold enrichment (6-mer frequency, TF over GST control); with ELF3, 1.36 fold enrichment (6-mer frequency, TF over GST control); in the assay with CRX it was 1.07 fold enrichment (6-mer frequency, TF over GST control); with ETV1 it was 1.26 fold enrichment (6-mer frequency, TF over GST control); with ERF, 1.23 fold enrichment (6-mer frequency, TF over GST control); with ETV3L, 1.26 fold enrichment (6-mer frequency, TF over GST control). Besides, the binding signal is 1.26 fold enrichment (6-mer frequency, TF over GST control) with ETS2; 1.3 fold enrichment (6-mer frequency, TF over GST control) in the assay with SPDEF; 1.19 fold enrichment (6-mer frequency, TF over GST control) in the assay with ETV7; 1.26 fold enrichment (6-mer frequency, TF over GST control) with ELF5; 1.17 fold enrichment (6-mer frequency, TF over GST control) with ETV3; 1.24 fold enrichment (6-mer frequency, TF over GST control) with ETV6.

These data come from paper PMC7862700, “An all-to-all approach to the identification of sequence-specific readers for epigenetic DNA modifications on cytosine”.
